Experimental findings from the supplement of paper PMC12067926 are described below.

A number with no mark means an inactive call.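 The calls were made as follows: active = growth AUC significantly below the DMSO wells by Dunnett test; inactive = the rest.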

The subject of this assay is Bacillus 1 (Bacillus foraminis). Briefly: relative growth (AUC of 72 h growth curve relative to DMSO control, dAUC) (ratio); higher = more growth (less inhibition), active = hit call of the paper. The following applies: 20 µM. As for the experimental part: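 Environmental bacterial isolates (Iceland stream sediment and Silwood Park soil) and whole stream-sediment communities were grown in LB from a 1:100 dilution with each pesticide at 20 µM (1% DMSO). A600 was read hourly for 72 h and the area under a spline-fitted growth curve (AUC) was computed. dAUC is the mean AUC of 3 biological replicates divided by the mean AUC of the DMSO controls. Significance was tested by Dunnett's test against the DMSO control.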
For the compound `CC(C)(C)C(O)(CCc1ccc(Cl)cc1)Cn1cncn1` (stereo not given), the relative growth is 0.924.
As for `CCCN(CCC)C(=O)SCc1ccccc1`, the relative growth is 0.998.
As to `CC[C@H]1CCC[C@H](O[C@H]2CC[C@H](N(C)C)[C@@H](C)O2)[C@@H](C)C(=O)C2=C[C@@H]3[C@@H](C=C(C)[C@@H]4C[C@@H](O[C@@H]5O[C@@H](C)[C@H](OC)[C@@H](OC)[C@H]5OC)C[C@@H]34)[C@@H]2CC(=O)O1.CC[C@H]1CCC[C@H](O[C@H]2CC[C@H](N(C)C)[C@@H](C)O2)[C@@H](C)C(=O)C2=C[C@H]3[C@@H]4C[C@H](O[C@@H]5O[C@@H](C)[C@H](OC)[C@@H](OC)[C@H]5OC)C[C@H]4C=C[C@H]3C2CC(=O)O1`, the relative growth is 1.04.
The result for `COCc1cnc(C2=NC(C)(C(C)C)C(=O)N2)c(C(=O)O)c1` (stereo not given) reads 0.985; that for `CC(C)N1C(=O)N(c2ccccc2)CS/C1=N\C(C)(C)C`, 1.04.
Consider `CC1(C(=O)Nc2ccc(O)c(Cl)c2Cl)CCCCC1`, for which the relative growth was 1.01.
On to `CCc1cnc(C2=NC(C)(C(C)C)C(=O)N2)c(C(=O)O)c1` (stereo not given), for which the relative growth was 1.11.
`CCc1nn(C)c(C(=O)NCc2ccc(Oc3ccc(C)cc3)cc2)c1Cl`: the relative growth is 1.05.
The figure for `Fc1ccc(Oc2ccnc3cc(Cl)cc(Cl)c23)cc1` is 1.04; for `OC(Cc1ccccc1Cl)(Cn1nc[nH]c1=S)C1(Cl)CC1` (stereo not given) it is 0.988; for `CCCC1COC(Cn2cncn2)(c2ccc(Cl)cc2Cl)O1` (stereo not given) it is 0.942.
As to `OC(Cn1cncn1)(c1ccc(F)cc1)c1ccccc1F` (stereo not given), the relative growth is 1.07.
The result for `COP(=S)(OC)SCN1C(=O)c2ccccc2C1=O` reads 1.04.
Consider `CC(C)(C)c1ccc(CSc2cnn(C(C)(C)C)c(=O)c2Cl)cc1`, for which the relative growth is 1.03.
The figure for `COC(=O)N(OC)c1ccccc1COc1ccn(-c2ccc(Cl)cc2)n1` is 1.06.
Turning to `CS(=O)(=O)c1ccc(C(=O)C2C(=O)CCCC2=O)c([N+](=O)[O-])c1`, the relative growth was 0.961.
On to `CCN(CC)c1nc(C)cc(OP(=S)(OC)OC)n1`, for which the relative growth is 1.03.
The result for `CCCCCCCCCCCCNC(=N)N` reads 0.691 (active).
For `CCC(C)(C)C(=O)OC1=C(c2ccc(Cl)cc2Cl)C(=O)OC12CCCCC2`, the relative growth was 0.975.
The figure for `CNC(=O)ON=C(C)SC` is 0.996; for `CCCCc1c(C)nc(NCC)nc1OS(=O)(=O)N(C)C` it is 0.907.
As for `CC1(C)C(C=C(Cl)Cl)C1C(=O)OCc1cccc(Oc2ccccc2)c1` (stereo not given), the relative growth is 1.06.
Regarding `COC(=O)c1ccccc1S(=O)(=O)NC(=O)Nc1nc(C)nc(OC)n1`, the relative growth was 1.05.
Take `N#CCNC(=O)c1cnccc1C(F)(F)F`: the relative growth is 1.03.
The result for `CC(C)OC(=O)Nc1cccc(Cl)c1` reads 1.15; that for `CC1(C)C(C(=O)OC(C#N)c2cccc(Oc3ccccc3)c2)C1(C)C` (stereo not given), 0.917; that for `Cc1cc(C)c(C2=C(OC(=O)CC(C)(C)C)C3(CCCC3)OC2=O)c(C)c1`, 0.993.
Take `C[N+]1(C)CCCCC1`: the relative growth is 1.04.
`Oc1ccccc1-c1ccccc1`: the relative growth is 0.868.
For the compound `CC(Oc1ccc(Oc2ncc(C(F)(F)F)cc2Cl)cc1)C(=O)O` (stereo not given), the relative growth is 1.
Regarding `CC(C)OC(=O)C(C(=O)OC(C)C)=C1SCCS1`, the relative growth is 1.05.
Consider `COc1cc(C)c(C(=O)c2c(OC)ccc(Br)c2C)c(OC)c1OC`, for which the relative growth was 1.03.
Turning to `CSc1nc(NC(C)C)nc(NC(C)C)n1`, the relative growth is 0.945.
The figure for `CCCN(CCOc1c(Cl)cc(Cl)cc1Cl)C(=O)n1ccnc1` is 1.07; for `ClC1C(Cl)C(Cl)C(Cl)C(Cl)C1Cl` (stereo not given) it is 1.11; for `Cc1cc(C2CC2)nc(Nc2ccccc2)n1` it is 0.911.
The result for `O=C1c2ccccc2C(=O)N1SC(Cl)(Cl)Cl` reads 1.12; that for `Cc1cc(C)nc(Nc2ccccc2)n1`, 1.08.
As to `CCc1cc(C)cc(CC)c1-c1c(OC(=O)C(C)(C)C)n2n(c1=O)CCOCC2`, the relative growth is 0.912.
Take `O=C1C2(Cl)C3(Cl)C4(Cl)C(Cl)(Cl)C5(Cl)C3(Cl)C1(Cl)C5(Cl)C24Cl` (stereo not given): the relative growth is 0.959.
